Tests used:
Assay in all cases: DAPPL (digital affinity profiling via proximity ligation, sequencing); 10 mM Tris-HCl pH 7.5, 50 mM NaCl, 1 mM DTT, 4% glycerol, room temperature, 30 min; GST-TFs on glutathione beads, 16-mer random dsDNA library, 0.1% formaldehyde crosslink after washing; high values mean tight binding
FEV = molecular target: T1, FEV (Homo sapiens, UniProt Q99581 1-238); details: protein: recombinant; tags: N-terminal GST; dsDNA, one strand shown
T1 sequence: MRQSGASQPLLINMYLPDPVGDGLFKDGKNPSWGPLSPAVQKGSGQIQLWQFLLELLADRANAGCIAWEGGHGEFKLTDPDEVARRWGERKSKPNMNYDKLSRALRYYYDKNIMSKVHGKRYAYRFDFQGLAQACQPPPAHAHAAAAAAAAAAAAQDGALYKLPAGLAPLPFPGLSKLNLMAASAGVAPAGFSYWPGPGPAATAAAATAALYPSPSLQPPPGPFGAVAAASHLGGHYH
How it was run: (§1)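 Beads coated with glutathione captured GST-fused human transcription factors that had been expressed in yeast, and the factors were then given DNA barcodes and pooled with a tag-only sample. The pools were incubated with 200 nmole of a random double-stranded 16-mer DNA library in Tris/NaCl/DTT/glycerol buffer for 30 min at room temperature, washed, crosslinked with 0.1% formaldehyde and proximity-ligated with BsaI/T4 ligase at 37 °C for 1 h. PCR amplification and Illumina NextSeq500 sequencing came last. Binding signal is each hexamer's read frequency for a factor divided by its frequency for the tag-only sample.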

ETV5 = ETV5 (Homo sapiens, UniProt P41161 1-510); details: protein: recombinant; tags: N-terminal GST; dsDNA, one strand shown
How it was run: as §1

HSF1 = HSF1 (Homo sapiens, UniProt Q00613 1-529); details: protein: recombinant; tags: N-terminal GST; chain copies: 3; dsDNA, one strand shown
How it was run: as §1

SPIC = molecular target: T2, SPIC (Homo sapiens, UniProt Q8N5J4 1-248); details: protein: recombinant; tags: N-terminal GST; dsDNA, one strand shown
T2 sequence: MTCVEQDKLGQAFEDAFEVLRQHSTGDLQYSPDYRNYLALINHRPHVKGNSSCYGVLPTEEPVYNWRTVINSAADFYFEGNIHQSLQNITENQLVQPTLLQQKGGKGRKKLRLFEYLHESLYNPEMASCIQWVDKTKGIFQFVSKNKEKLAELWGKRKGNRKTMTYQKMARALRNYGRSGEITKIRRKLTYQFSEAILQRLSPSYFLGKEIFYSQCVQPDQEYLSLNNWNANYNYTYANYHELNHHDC
How it was run: as §1

ELF4 = ELF4 (Homo sapiens, UniProt Q99607 1-663); details: protein: recombinant; tags: N-terminal GST; dsDNA, one strand shown
How it was run: as §1

ELK4 = molecular target: T3, ELK4 (Homo sapiens, UniProt P28324-2 1-405); details: protein: recombinant; tags: N-terminal GST; dsDNA, one strand shown
T3 sequence: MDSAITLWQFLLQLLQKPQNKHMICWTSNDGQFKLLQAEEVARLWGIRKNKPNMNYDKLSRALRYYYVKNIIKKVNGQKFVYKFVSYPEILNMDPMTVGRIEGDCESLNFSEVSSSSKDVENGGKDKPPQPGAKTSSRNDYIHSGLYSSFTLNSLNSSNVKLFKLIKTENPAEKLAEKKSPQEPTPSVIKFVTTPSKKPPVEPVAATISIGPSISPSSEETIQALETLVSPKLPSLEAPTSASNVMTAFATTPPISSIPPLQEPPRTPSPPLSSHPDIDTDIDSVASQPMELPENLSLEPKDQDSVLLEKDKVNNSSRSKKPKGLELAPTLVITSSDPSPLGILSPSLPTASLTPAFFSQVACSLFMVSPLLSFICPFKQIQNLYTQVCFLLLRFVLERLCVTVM
How it was run: as §1

ETV2 = molecular target: T4, ETV2 (Homo sapiens, UniProt O00321 1-342); details: protein: recombinant; tags: N-terminal GST; dsDNA, one strand shown
T4 sequence: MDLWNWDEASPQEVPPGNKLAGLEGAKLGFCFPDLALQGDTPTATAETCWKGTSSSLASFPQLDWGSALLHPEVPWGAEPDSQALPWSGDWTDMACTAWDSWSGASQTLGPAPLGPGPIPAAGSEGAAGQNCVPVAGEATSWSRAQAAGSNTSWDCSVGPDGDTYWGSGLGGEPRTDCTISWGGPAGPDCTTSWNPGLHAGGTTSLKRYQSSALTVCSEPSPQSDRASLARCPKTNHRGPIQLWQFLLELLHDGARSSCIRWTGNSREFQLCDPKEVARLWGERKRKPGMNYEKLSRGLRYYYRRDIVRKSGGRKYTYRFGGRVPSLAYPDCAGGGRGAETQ
How it was run: as §1

ELF3 = molecular target: T5, ELF3 (Homo sapiens, UniProt P78545 1-371); details: protein: recombinant; tags: N-terminal GST; dsDNA, one strand shown
T5 sequence: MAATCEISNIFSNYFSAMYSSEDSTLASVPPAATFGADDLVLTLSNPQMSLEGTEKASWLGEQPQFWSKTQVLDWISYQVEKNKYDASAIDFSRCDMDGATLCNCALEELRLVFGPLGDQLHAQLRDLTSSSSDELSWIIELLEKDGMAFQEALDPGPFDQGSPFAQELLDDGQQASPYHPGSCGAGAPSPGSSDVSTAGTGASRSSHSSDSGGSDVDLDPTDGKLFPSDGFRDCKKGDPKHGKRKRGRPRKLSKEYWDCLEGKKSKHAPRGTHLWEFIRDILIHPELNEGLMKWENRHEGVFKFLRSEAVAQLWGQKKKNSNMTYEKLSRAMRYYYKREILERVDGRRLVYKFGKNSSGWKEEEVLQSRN
How it was run: as §1

CRX = CRX (Homo sapiens, UniProt O43186 1-299); details: protein: recombinant; tags: N-terminal GST; dsDNA, one strand shown
How it was run: as §1

ETV1 = ETV1 (Homo sapiens, UniProt P50549 1-477); details: protein: recombinant; tags: N-terminal GST; dsDNA, one strand shown
How it was run: as §1

ERF = molecular target: T6, ERF (Homo sapiens, UniProt P50548 1-548); details: protein: recombinant; tags: N-terminal GST; dsDNA, one strand shown
T6 sequence: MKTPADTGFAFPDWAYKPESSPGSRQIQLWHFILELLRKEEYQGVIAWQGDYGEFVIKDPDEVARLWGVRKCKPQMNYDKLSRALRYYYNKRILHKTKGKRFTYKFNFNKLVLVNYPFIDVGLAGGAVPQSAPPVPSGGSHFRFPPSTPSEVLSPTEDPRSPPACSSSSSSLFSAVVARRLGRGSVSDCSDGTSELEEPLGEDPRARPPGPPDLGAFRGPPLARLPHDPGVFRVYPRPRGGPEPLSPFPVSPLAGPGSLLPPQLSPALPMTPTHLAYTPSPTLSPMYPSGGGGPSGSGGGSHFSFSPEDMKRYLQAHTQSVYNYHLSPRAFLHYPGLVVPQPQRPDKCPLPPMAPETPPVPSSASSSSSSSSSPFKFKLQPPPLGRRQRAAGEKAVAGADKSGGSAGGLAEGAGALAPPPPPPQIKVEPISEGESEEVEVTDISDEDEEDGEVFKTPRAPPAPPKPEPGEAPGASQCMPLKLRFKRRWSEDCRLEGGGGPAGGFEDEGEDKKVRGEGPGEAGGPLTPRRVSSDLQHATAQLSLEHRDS
How it was run: as §1

ETV3L = molecular target: T7, ETV3L (Homo sapiens, UniProt Q6ZN32 1-361); details: protein: recombinant; tags: N-terminal GST; dsDNA, one strand shown
T7 sequence: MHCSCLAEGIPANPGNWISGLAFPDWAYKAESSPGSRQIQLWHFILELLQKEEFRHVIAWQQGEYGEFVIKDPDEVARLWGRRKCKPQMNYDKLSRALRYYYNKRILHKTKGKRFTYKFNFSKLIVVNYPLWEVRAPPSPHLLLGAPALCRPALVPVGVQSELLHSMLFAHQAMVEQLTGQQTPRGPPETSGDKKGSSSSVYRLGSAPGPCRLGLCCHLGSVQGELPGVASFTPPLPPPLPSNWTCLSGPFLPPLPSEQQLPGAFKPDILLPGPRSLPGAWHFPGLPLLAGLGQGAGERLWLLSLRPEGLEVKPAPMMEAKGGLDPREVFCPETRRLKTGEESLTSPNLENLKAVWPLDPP
How it was run: as §1

ETS2 = molecular target: T8, ETS2 (Homo sapiens, UniProt P15036 1-469); details: protein: recombinant; tags: N-terminal GST; dsDNA, one strand shown
T8 sequence: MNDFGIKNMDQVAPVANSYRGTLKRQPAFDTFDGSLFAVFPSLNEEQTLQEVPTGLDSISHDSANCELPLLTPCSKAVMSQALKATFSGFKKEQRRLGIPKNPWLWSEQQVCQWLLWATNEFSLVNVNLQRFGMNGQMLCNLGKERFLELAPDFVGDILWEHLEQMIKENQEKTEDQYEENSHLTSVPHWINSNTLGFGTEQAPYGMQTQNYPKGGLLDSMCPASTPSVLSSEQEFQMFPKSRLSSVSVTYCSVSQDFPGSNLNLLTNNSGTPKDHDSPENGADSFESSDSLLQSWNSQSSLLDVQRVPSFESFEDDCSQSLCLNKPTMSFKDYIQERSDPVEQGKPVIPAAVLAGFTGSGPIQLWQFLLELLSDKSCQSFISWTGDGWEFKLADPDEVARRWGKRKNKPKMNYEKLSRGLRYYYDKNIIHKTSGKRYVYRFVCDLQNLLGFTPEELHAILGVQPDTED
How it was run: as §1

SPDEF = molecular target: T9, SPDEF (Homo sapiens, UniProt O95238 1-335); details: protein: recombinant; tags: N-terminal GST; dsDNA, one strand shown
T9 sequence: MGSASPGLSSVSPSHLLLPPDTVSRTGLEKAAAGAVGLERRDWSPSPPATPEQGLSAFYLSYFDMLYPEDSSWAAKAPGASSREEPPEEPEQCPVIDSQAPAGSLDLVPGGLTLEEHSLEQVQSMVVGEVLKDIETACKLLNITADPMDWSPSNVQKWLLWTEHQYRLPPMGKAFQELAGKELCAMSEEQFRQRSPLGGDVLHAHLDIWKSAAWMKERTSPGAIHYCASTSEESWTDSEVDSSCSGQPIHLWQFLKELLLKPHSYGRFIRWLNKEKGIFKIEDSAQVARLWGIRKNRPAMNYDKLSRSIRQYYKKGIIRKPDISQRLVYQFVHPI
How it was run: as §1

ETV7 = molecular target: T10, ETV7 (Homo sapiens, UniProt Q9Y603 1-341); details: protein: recombinant; tags: N-terminal GST; dsDNA, one strand shown
T10 sequence: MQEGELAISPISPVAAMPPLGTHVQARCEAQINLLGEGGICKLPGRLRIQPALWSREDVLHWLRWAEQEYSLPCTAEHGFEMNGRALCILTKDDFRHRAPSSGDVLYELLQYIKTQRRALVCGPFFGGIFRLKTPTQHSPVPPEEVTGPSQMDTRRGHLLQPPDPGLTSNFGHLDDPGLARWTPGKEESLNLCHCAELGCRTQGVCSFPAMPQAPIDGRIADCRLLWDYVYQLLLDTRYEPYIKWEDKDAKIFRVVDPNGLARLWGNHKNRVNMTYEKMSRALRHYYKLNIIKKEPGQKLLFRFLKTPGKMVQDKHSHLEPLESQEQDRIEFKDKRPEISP
How it was run: as §1

ELF5 = molecular target: T11, ELF5 (Homo sapiens, UniProt Q9UKW6-2 1-255); details: protein: recombinant; tags: N-terminal GST; dsDNA, one strand shown
T11 sequence: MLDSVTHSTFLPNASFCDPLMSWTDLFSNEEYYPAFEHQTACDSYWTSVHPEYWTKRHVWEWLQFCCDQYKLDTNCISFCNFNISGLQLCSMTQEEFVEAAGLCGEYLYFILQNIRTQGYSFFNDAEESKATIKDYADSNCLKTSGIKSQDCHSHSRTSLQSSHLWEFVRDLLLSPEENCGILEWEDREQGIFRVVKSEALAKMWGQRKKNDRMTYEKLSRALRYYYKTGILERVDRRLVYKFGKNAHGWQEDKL
How it was run: as §1

ETV3 = molecular target: T12, ETV3 (Homo sapiens, UniProt P41162-2 1-143); details: protein: recombinant; tags: N-terminal GST; dsDNA, one strand shown
T12 sequence: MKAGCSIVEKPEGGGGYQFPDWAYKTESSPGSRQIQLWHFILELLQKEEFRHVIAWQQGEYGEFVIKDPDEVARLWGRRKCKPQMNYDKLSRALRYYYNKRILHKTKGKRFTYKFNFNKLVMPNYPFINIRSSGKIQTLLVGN
How it was run: as §1

ETV6 = ETV6 (Homo sapiens, UniProt P41212 1-452); details: protein: recombinant; tags: N-terminal GST; dsDNA, one strand shown
How it was run: as §1

Sequence of ETV5 (P41161 whole entry): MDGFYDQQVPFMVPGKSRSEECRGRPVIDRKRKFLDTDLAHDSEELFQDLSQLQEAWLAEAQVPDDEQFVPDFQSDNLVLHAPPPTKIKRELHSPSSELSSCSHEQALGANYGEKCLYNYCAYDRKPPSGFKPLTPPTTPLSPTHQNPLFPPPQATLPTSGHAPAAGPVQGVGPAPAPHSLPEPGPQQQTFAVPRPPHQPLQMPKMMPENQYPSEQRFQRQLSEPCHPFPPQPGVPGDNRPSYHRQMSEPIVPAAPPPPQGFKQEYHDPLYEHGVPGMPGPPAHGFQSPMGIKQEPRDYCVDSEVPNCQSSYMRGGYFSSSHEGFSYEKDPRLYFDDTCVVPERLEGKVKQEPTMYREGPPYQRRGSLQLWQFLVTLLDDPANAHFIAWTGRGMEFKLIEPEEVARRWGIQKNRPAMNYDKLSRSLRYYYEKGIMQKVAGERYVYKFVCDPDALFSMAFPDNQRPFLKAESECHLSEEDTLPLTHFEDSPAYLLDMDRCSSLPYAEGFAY
Sequence of HSF1 (Q00613 whole entry): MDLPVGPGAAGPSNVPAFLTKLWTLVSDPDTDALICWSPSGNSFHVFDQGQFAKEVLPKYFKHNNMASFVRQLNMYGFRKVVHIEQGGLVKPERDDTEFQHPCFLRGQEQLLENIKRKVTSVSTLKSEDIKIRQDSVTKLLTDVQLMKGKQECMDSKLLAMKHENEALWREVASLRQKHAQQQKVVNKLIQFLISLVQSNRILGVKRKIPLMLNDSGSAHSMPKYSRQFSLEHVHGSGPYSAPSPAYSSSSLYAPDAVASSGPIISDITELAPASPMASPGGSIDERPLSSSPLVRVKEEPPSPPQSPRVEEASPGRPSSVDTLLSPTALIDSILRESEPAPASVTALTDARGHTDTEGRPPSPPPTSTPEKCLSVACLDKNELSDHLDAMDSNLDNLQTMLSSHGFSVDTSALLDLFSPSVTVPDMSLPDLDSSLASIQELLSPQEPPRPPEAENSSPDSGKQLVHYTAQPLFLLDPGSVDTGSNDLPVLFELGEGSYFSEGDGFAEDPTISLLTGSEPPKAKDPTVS
Sequence of ETV6 (P41212 whole entry): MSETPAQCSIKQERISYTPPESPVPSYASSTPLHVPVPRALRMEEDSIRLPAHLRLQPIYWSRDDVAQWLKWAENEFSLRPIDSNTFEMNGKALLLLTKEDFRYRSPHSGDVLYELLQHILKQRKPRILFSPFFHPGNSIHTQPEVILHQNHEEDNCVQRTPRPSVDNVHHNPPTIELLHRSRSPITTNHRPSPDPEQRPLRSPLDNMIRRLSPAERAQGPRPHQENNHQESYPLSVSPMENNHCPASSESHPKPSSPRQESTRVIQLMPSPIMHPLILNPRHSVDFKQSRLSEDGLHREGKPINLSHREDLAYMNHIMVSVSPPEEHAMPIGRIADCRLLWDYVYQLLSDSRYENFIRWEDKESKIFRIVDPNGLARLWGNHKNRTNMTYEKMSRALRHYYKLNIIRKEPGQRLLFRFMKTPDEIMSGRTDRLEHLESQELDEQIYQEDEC
Sequence of ELF4 (Q99607 whole entry): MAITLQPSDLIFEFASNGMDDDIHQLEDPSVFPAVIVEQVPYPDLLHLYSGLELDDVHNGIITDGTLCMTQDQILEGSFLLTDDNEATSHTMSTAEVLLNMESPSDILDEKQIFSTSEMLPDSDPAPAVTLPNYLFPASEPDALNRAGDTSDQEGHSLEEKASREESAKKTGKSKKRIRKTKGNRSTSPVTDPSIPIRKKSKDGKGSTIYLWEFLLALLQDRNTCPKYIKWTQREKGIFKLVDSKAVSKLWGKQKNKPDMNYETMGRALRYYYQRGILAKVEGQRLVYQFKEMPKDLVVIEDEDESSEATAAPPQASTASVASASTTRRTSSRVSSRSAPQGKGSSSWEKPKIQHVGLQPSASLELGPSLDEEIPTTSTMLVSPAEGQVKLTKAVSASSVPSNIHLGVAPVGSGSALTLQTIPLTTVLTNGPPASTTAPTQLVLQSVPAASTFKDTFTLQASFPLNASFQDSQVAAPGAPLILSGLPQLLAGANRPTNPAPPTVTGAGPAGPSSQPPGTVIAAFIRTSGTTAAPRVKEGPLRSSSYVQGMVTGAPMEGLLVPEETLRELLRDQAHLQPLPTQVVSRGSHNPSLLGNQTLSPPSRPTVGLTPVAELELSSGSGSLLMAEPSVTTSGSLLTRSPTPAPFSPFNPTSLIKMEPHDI
Sequence of CRX (O43186 whole entry): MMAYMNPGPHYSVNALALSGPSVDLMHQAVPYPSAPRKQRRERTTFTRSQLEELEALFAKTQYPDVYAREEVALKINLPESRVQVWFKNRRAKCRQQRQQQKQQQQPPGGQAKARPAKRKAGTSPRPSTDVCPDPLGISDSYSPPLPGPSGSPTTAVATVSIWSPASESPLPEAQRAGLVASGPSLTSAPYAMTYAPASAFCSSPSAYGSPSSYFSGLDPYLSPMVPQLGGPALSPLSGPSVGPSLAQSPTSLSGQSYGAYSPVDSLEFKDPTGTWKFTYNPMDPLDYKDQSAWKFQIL
Sequence of ETV1 (P50549 whole entry): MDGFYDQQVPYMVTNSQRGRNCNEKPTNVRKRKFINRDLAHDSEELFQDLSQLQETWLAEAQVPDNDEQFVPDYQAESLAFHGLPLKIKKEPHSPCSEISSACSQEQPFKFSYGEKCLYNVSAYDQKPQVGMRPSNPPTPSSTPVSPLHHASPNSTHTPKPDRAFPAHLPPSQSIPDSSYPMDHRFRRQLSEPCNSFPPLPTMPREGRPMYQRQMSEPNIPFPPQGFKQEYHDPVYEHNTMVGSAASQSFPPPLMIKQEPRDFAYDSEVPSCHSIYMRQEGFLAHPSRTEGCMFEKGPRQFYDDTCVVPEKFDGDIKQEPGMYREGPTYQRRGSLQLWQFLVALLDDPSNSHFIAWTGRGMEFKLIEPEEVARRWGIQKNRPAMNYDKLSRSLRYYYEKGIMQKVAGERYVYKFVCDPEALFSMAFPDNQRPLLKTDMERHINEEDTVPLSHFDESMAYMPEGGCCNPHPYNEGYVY

TGACAA
binding signal (FEV): 1.22 fold enrichment (6-mer frequency, TF over GST control) | binding signal (ETV5): 1.22 fold enrichment (6-mer frequency, TF over GST control) | binding signal (HSF1): 1.06 fold enrichment (6-mer frequency, TF over GST control) | binding signal (SPIC): 1.11 fold enrichment (6-mer frequency, TF over GST control) | binding signal (ELF4): 1.26 fold enrichment (6-mer frequency, TF over GST control) | binding signal (ELK4): 1.2 fold enrichment (6-mer frequency, TF over GST control) | binding signal (ETV2): 1.14 fold enrichment (6-mer frequency, TF over GST control) | binding signal (ELF3): 1.3 fold enrichment (6-mer frequency, TF over GST control) | binding signal (CRX): 1.05 fold enrichment (6-mer frequency, TF over GST control) | binding signal (ETV1): 1.25 fold enrichment (6-mer frequency, TF over GST control) | binding signal (ERF): 1.23 fold enrichment (6-mer frequency, TF over GST control) | binding signal (ETV3L): 1.34 fold enrichment (6-mer frequency, TF over GST control) | binding signal (ETS2): 1.27 fold enrichment (6-mer frequency, TF over GST control) | binding signal (SPDEF): 1.21 fold enrichment (6-mer frequency, TF over GST control) | binding signal (ETV7): 1.31 fold enrichment (6-mer frequency, TF over GST control) | binding signal (ELF5): 1.23 fold enrichment (6-mer frequency, TF over GST control) | binding signal (ETV3): 1.26 fold enrichment (6-mer frequency, TF over GST control) | binding signal (ETV6): 1.23 fold enrichment (6-mer frequency, TF over GST control)
